# Reference: article PMC4336329 (PLoS ONE, 2015)
# Out of some 310,000 compounds screened, about 14,000 (4.5%) showed an effect of 50% or more. Effects have a minus sign here. This excerpt belongs to a sample that is enriched for strong results.
# Biological target: human ether-à-go-go-related gene (hERG) potassium channel (human, UniProt Q12809)
# Experiment: primary screen, population patch clamp on CHO cells stably expressing hERG; higher = less effect of the substance
# 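Note: peak tail current of the secondary pulse compared with the same well before compound.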
# Chain of human ether-à-go-go-related gene (hERG) potassium channel (Q12809 whole entry, looked up): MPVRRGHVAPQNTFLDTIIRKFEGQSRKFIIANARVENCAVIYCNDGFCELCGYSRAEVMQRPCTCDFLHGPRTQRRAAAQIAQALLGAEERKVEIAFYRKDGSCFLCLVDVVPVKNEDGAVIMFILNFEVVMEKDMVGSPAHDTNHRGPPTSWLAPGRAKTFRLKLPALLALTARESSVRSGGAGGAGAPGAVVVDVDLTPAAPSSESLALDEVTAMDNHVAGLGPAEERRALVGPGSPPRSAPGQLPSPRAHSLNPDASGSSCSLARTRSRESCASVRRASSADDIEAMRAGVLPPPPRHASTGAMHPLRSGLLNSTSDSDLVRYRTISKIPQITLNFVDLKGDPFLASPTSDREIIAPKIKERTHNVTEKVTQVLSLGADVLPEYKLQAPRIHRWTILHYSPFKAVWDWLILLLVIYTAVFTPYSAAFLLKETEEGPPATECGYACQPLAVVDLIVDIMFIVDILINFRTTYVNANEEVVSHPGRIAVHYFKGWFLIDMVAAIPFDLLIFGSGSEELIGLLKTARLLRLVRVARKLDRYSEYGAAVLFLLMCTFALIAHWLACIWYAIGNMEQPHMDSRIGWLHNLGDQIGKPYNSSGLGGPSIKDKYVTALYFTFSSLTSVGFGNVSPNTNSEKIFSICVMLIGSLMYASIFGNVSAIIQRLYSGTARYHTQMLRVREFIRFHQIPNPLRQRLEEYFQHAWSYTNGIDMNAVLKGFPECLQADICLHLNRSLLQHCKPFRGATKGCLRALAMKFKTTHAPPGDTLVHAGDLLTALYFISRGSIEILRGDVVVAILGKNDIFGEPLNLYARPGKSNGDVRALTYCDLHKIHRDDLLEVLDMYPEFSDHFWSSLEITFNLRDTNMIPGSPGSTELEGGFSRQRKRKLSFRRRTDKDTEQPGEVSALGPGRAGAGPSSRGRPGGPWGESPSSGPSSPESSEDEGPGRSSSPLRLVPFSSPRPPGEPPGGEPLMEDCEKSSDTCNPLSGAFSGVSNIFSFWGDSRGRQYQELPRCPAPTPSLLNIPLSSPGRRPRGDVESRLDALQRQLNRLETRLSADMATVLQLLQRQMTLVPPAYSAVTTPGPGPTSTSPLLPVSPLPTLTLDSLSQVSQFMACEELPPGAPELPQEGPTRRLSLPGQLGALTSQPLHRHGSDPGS
row,SMILES,"hERG current change (%, negative = inhibition) at 10uM [%]"
1,O=C(c1cccc(S(=O)(=O)NCc2ccccc2)c1)N1CCN(c2cccc(C(F)(F)F)c2)CC1,-4.17
2,N#CC1=C(N)Nc2ncnn2C1c1ccccc1 (stereo not shown),10.6
3,CCCOc1cccc(C(=O)Nc2cccc(NC(=O)c3ccco3)c2)c1,-21.8
4,COc1ccc([N+](=O)[O-])cc1N(CC(O)Cn1nnc2ccccc21)S(=O)(=O)c1ccc(C)cc1 (stereo not shown),-29.4
5,CCCCN(CC)CCCNC(=O)c1ccc(CS(=O)(=O)c2ccccc2C)o1,-35.2
6,COc1ccc2cc3cc(C(=O)NCc4ccco4)oc3nc2c1,-9.75
7,O=C(O)CCCC(=O)Nc1ccc(Cl)cc1,21.6
8,O=C(CN1CCN(Cc2ccc3c(c2)OCO3)CC1)N1CCc2[nH]c3ccc(F)cc3c2C1,-62.8
9,CC(C)n1c(C(F)(F)F)nc2cc(C(=O)N3CCOCC3)ccc21,16.3
10,CC1CC(C)CN(CCCNC(=O)c2nn(C)c3c2CS(=O)(=O)c2ccccc2-3)C1 (stereo not shown),-64.2
11,COc1ccc(CN2CCN(Cc3cccc(OC)c3)C(CCO)C2)cc1 (stereo not shown),-45.8
12,Cc1ccc(-c2ccc(C(=O)NCCCNC(=O)c3cnccn3)o2)cc1Cl,25.5
13,CCc1ccc(NC(=O)NCC2CCN(c3ccc(OC)cc3)C2)cc1 (stereo not shown),-6.79
14,COc1ccccc1NC(=O)CN1CCN(c2ccccc2F)CC1,-18.4
15,COc1ccc(CCN(C)C(=O)c2oc3ccccc3c2C)cc1OC,-0.562
16,CC1(C)CC(=O)C2=C(C1)N(CC1CCCO1)C(=O)C2(NC(=O)c1cccnc1)C(F)(F)F (stereo not shown),9.64
17,CCOc1ccc(S(=O)(=O)N2CCN(Cc3ccccc3)CC2)cc1,1.61
18,C/C(=N\NC(=O)C1CC1)c1ccc(OC(F)F)cc1,9.94
19,CN1CCN(C(CNC(=O)C(=O)Nc2ccc3c(c2)OCO3)c2ccc(F)cc2)CC1 (stereo not shown),-44.3
20,COc1c2c(cc3c1C(CC(O)Cc1ccccc1)N(C)CC3)OCO2 (stereo not shown),-61.3

row,SMILES,"hERG current change (%, negative = inhibition) at 10uM [%]"
1,O=C(NC(=S)Nc1ccccc1C(=O)O)c1ccc(-c2ccc(Br)cc2)o1,28.3
2,Cc1cc(NS(=O)(=O)c2cccs2)no1,-3.03
3,Cc1nn(C)c(C(=O)N2CCc3ccccc32)c1Cl,2.37
4,Cc1cc(C)n(CCCNC(=O)C2CCC(=O)N(CCc3ccc(Cl)cc3)C2)n1 (stereo not shown),-54.7
5,Cc1ccccc1NC(=O)CN1C(=O)CSc2ccccc21,17.3
6,CCOC(=O)c1nc2ccccc2c(C)c1C.Cl,-5.73
7,COc1cccc(/C=C/C(=O)OCC(=O)Nc2ccc(Cl)cn2)c1,28.1
8,Cc1oc(-c2ccc(Cl)cc2)nc1CN1CCC(C(=O)N2CCN(Cc3ccccc3)CC2)CC1,-69.1
9,O=C(NNC(=O)c1ccc([N+](=O)[O-])o1)c1ccccc1,-6.59
10,CCOc1ccc2nc(NC(=O)Cn3cnc4c3c(=O)n(C)c(=O)n4C)sc2c1,-41.9
11,CCCCn1c(NC(=O)C2CCCCC2)nc2ccccc21,4.63
12,CNCc1c(OCc2ccccc2)ccc2ccccc12.Cl,-34.1
13,CC[C@H]1C2C[C@H]3[C@@H]4N(C)c5ccccc5C45C[C@H](C2[C@H]5O)N3[C@@H]1O (stereo partly shown),-43.8
14,CC(C)c1ccc(S(=O)(=O)N(C)C2(C)CCS(=O)(=O)C2)cc1 (stereo not shown),-46.9
15,O=C(c1cccc(F)c1)N1CCN(c2cc(N3CCCCC3)c(F)cc2[N+](=O)[O-])CC1,0.466
16,O=C(NCc1ccccc1)c1cccc(NS(=O)(=O)c2cccc3cccnc23)c1,6.09
17,COCc1c(C(=O)N2CCN(Cc3c(F)cccc3Cl)CC2)oc2ccccc12,-12.2
18,CC(=O)Nc1ccc(S(=O)(=O)Nc2nc3ccccc3nc2Nc2ccccc2)cc1,10.3
19,CC(C)C(=O)N1CCN(c2ccccc2NC(=O)c2ccc([N+](=O)[O-])o2)CC1,-63
20,O=C1CC(C(=O)N2CCN(c3ccc(F)cc3)CC2)CN1CCc1ccccc1 (stereo not shown),-50.5

row,SMILES,"hERG current change (%, negative = inhibition) at 10uM [%]"
1,O=C(NNC(=O)c1ccc(Br)s1)NC1CCCCC1,28.1
2,CCOC(=O)c1c(C)[nH]c(C)c1S(=O)(=O)N1CCN(C(=O)c2ccco2)CC1,16.5
3,O=C(Nc1ccc2ccccc2c1)c1ccc(NS(=O)(=O)c2ccc(Br)s2)cc1,12
4,C=CCNC(=S)N1CCN(Cc2ccccc2)CC1.O=C(O)C(=O)O,6.48
5,Cc1ccc(-c2noc(C3CCCN(C(=O)c4ccccc4)C3)n2)o1 (stereo not shown),-13.1
6,CC1(C)CC2(CCO1)OC(=O)CC2C(=O)Nc1ccccc1Cl (stereo not shown),1.54
7,CCN(CC)S(=O)(=O)c1ccc(N2CCCCC2)c(C(=O)Nc2ccccc2N2CCOCC2)c1,-51.1
8,CCOC(=O)c1cc(C)n(-c2ccc(OC)c(OC)c2)c1C,-16.5
9,Cc1ccc(CSCC(=O)N(C)CC(=O)Nc2cccc(F)c2)cc1,-17.5
10,CCC(C(=O)NC1CCCCCC1)n1nc(C)c2c(C)n(-c3ccccc3)nc2c1=O (stereo not shown),-23.4
11,CCOC(=O)N/N=C(/C)c1ccc([N+](=O)[O-])o1,-25.4
12,CCc1nc(Nc2ccc(O)cc2)c2oc3ccccc3c2n1.Cl,-13.6
13,CC(Sc1nncn1-c1ccccc1)C(=O)Nc1cccc([N+](=O)[O-])c1 (stereo not shown),-17.2
14,COC(=O)C1=C(c2ccc(S(C)(=O)=O)cc2)C[C@@H]2CC[C@H]1N2C(=O)NCc1ccc(C(F)(F)F)cc1,-59.3
15,Cc1ccc(NC(=O)c2cnc(N3CCN(c4ccccn4)CC3)c3ccccc23)c(Br)c1,10.7
16,CC(C)(C)c1ccc(NC(=O)N2CCCN(c3ccc([N+](=O)[O-])cn3)CC2)cc1,-25.9
17,CCc1nn(CC(=O)NCCCN(CC)Cc2ccccc2)c(=O)c2cc3sccc3n12,-50.2
18,CC(=O)N1CCC2(CC1)CC(=O)c1cc(Cl)ccc1O2,-55.2
